Experiment [1] addresses Dual specificity protein kinase CLK3 (Homo sapiens) (UniProt P49761). The following applies: at 1 µM.
The target of experiment [2] is Dual specificity tyrosine-phosphorylation-regulated kinase 1A (Homo sapiens) (UniProt Q13627). Conditions: at 0.1 µM.
For experiment [3] the target is unchanged. The following applies: at 1 µM.
Experiment [4] deals with Dual specificity tyrosine-phosphorylation-regulated kinase 1B (Homo sapiens) (UniProt Q9Y463). Conditions: at 0.1 µM.
Experiment [5] has the same target. Conditions: at 1 µM.
Experiment [6] addresses T1, Dual specificity tyrosine-phosphorylation-regulated kinase 2 (Homo sapiens) (UniProt Q92630).
T1 sequence (whole entry): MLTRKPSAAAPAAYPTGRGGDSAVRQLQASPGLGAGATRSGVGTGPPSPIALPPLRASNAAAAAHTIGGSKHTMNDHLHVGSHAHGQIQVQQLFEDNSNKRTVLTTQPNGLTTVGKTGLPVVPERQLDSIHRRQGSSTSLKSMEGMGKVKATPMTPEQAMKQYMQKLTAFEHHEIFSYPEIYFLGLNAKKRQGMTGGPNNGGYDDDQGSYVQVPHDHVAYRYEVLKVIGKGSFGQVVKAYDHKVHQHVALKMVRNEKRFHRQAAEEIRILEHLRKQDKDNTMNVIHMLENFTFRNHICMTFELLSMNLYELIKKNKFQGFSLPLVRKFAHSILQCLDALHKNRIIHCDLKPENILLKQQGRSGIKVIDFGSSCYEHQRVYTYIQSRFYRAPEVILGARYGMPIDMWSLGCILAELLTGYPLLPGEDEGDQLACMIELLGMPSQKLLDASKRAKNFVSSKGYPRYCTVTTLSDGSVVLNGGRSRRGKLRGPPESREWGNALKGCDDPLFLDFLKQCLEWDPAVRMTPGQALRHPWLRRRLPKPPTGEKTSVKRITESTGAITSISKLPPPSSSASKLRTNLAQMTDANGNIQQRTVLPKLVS
Conditions: at 0.1 µM.

Experiment [7] deals with T1, Dual specificity tyrosine-phosphorylation-regulated kinase 2 (Homo sapiens). The following applies: at 1 µM.
Experiment [8] deals with Glycogen synthase kinase-3 alpha (Homo sapiens) (UniProt P49840). Conditions: at 0.1 µM.
Experiment [9] shares this target. Conditions: at 1 µM.
Experiment [10] addresses Glycogen synthase kinase-3 beta (Homo sapiens) (UniProt P49841). The following applies: at 0.1 µM.

In ChEMBL document CHEMBL1961873, “Compounds: GSK PKIS; Assays: Nanosyn kinase panel” (2012) one finds inhibition data, which are given here for 16 compounds.

The structures appear in SMILES notation.

Chain of Dual specificity protein kinase CLK3 (Homo sapiens) (P49761 whole entry, looked up): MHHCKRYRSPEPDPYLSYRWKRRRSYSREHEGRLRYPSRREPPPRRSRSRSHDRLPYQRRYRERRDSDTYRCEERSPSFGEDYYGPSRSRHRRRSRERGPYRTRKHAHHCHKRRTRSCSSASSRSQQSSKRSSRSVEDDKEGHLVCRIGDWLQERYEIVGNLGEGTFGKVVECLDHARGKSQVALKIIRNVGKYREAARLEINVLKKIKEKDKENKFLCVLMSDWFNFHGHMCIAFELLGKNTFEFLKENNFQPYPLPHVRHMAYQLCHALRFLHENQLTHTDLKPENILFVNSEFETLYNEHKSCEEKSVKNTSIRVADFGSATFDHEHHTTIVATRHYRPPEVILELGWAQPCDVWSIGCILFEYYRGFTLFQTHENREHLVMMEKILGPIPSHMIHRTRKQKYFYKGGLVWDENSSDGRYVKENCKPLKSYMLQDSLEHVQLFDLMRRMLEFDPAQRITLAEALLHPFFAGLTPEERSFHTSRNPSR
Chain of Dual specificity tyrosine-phosphorylation-regulated kinase 1B (Homo sapiens) (Q9Y463 whole entry, looked up): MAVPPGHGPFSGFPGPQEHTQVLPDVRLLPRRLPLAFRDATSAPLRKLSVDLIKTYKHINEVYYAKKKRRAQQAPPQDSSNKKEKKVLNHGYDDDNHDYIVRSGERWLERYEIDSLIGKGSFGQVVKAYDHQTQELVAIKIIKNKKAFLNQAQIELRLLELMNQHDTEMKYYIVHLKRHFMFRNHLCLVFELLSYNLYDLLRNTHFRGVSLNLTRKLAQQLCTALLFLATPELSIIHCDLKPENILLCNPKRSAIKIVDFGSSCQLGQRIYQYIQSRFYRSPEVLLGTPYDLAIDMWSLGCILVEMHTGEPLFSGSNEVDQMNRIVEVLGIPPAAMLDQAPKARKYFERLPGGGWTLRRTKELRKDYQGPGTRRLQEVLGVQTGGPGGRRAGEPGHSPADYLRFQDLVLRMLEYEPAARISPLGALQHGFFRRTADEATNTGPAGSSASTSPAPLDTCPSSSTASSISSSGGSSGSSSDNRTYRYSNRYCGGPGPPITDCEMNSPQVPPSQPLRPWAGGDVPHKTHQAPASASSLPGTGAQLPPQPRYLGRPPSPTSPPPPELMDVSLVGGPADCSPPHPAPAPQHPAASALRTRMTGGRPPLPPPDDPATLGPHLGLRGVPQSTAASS
Chain of Glycogen synthase kinase-3 alpha (Homo sapiens) (P49840 2-483 limits assumed): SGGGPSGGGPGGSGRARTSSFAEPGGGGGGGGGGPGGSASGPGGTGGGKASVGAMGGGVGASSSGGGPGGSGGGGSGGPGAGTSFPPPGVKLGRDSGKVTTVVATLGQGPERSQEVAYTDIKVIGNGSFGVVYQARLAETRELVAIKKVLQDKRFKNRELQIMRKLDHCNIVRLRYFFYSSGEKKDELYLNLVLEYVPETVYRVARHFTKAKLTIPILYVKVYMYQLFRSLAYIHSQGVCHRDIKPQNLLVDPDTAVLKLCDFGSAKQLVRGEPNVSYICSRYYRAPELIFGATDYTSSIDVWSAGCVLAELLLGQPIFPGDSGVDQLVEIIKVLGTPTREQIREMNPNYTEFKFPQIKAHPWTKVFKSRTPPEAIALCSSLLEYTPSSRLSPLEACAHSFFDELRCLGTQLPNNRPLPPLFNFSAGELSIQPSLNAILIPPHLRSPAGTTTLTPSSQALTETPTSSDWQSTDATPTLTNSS
Chain of Glycogen synthase kinase-3 beta (Homo sapiens) (P49841 whole entry, looked up): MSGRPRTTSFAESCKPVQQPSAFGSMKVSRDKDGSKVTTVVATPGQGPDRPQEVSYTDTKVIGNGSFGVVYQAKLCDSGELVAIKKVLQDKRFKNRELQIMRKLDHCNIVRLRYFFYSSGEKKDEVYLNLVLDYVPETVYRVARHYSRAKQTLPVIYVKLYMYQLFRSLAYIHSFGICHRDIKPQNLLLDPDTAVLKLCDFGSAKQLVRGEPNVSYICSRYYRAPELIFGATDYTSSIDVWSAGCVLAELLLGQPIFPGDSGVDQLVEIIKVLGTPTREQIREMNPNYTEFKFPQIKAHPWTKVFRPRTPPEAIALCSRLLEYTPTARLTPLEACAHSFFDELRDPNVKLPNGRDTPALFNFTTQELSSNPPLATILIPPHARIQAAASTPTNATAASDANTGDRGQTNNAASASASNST

For the compound `COc1cccc(-n2nc(C)c3c(N/N=C(\C)c4ccncc4)ncnc32)c1`, the inhibition – broadly, the relative decrease from the control value, in per cent – in experiment [1] was -2.35%; in [2], 1.02%; in experiment [3], 11%; in experiment [4], 1.32%; in [5] it was 8.31%; in experiment [6] it was 0.5%. The inhibition turned out to be 4.22% in [7], 4.39% in [8], 11.6% in experiment [9] and 3.08% in experiment [10].
With `NS(=O)(=O)c1ccc(Nc2cc(-c3cccc(O)c3)n[nH]2)cc1`, the inhibition in experiment [1] came out at 2.62%; in [2], 3.45%; in experiment [3], 7.37%; in [4], 0.5%; in [5], 2.4%; in [6], 3.82%. Also, the inhibition in [7] was determined as 4.65%; in experiment [8], 2.99%; in [9], 6.38%; in experiment [10], 2.02%.
As to `C[C@@H](Oc1cc(-n2cnc3ccc(OCC4CCN(C)CC4)cc32)sc1C(N)=O)c1ccccc1C(F)(F)F`, the inhibition in [1] was 3.73%; in experiment [2] it was -2.42%; in experiment [3] it was 2.47%; in experiment [4], 0.26%; in [5], 2.2%; in experiment [6], -2.57%. Also, the inhibition in experiment [7] is -2.94%; in experiment [8], -0.56%; in experiment [9] it was 2.65%; in experiment [10], -0.31%.
For `CN(C)CCCn1c(-c2nonc2N)nc2cnccc21`, the inhibition in experiment [1] came to 1.96%; in experiment [2], 3.5%; in experiment [3], 8.9%; in [4], 0.77%; in [5] it was 4.52%; in experiment [6], 2.75%. The inhibition in [7] turned out to be 3.79%; in experiment [8], 2.45%; in [9], 15.1%; in experiment [10], 2.77%.
Regarding `FC(F)(F)c1ccc(-c2nn3ncccc3c2-c2ccnc(Nc3ccc4c(c3)OCCO4)n2)cc1`, the inhibition in experiment [1] is 5.27%; in experiment [2] it was 5.25%; in experiment [3], 6.32%; in [4], 4.87%; in [5], 5.88%; in [6], -0.81%. Further, the inhibition was determined as 0.53% in experiment [7], 6.66% in experiment [8], 6.68% in [9] and 7.6% in experiment [10].
For `Nc1nccc(C#Cc2cncnc2Nc2ccc(OCc3cccc(F)c3)c(Cl)c2)n1`, the inhibition in experiment [1] came to 3.1%; in experiment [2] it was 3.44%; in [3], 10.8%; in [4] it was 1.71%; in experiment [5], 4.87%; in experiment [6], 3.08%. The inhibition in [7] stood at 4.89%; in [8], 4.01%; in [9] it was 14.3%; in experiment [10], 2.94%.
Regarding `COC(=O)Nc1nc2cc(Oc3ccc(NC(=O)Nc4cccc(Br)c4)cc3)ccc2[nH]1`, the inhibition stood at 1.74% in experiment [1]; 1.12% in [2]; 2.3% in experiment [3]; 0.23% in experiment [4]; 1.17% in experiment [5]; 3.11% in experiment [6]. The inhibition in experiment [7] amounted to 3.59%; in experiment [8], 2.27%; in experiment [9], 5.24%; in experiment [10] it was 1.01%.
Take `Nc1ccc(C#Cc2cncnc2Nc2ccc(OCc3cccc(F)c3)c(Cl)c2)cc1`: the inhibition in [1] came to 0.7%; in experiment [2] it was 3.22%; in experiment [3], 2.99%; in [4], 0.49%; in [5] it was 2.12%; in experiment [6], 1.74%. For the same compound, the inhibition in experiment [7] came to 0.41%; in experiment [8], 2.01%; in experiment [9] it was 1.4%; in experiment [10], 1.95%.
Regarding `CS(=O)(=O)CCNCc1nc(-c2ccc3ncnc(Nc4ccc(OCc5cccc(C(F)(F)F)c5)cc4)c3c2)cs1`, the inhibition in experiment [1] was -1.22%; in experiment [2], -1.28%; in experiment [3], -1.8%; in experiment [4] it was 0.58%; in experiment [5], 2.3%; in [6] it was 1.36%. The inhibition stood at 1.03% in [7], 6.47% in experiment [8], 4.93% in [9] and 5.25% in [10].
In the case of `Cc1nc(-c2ccccc2)n2nc(NCCCN3CCOCC3)ncc12`, the inhibition in experiment [1] was 1.74%; in experiment [2], 1.71%; in [3] it was 19%; in [4] it was 1.12%; in experiment [5], 7.26%; in [6], 1.55%. Further, the inhibition worked out at 5.9% in experiment [7], 5.02% in experiment [8], 13.1% in experiment [9] and 4.78% in experiment [10].
Take `CCCN1CCCC(c2ccc(Nc3nc(Nc4cc(F)ccc4C(N)=O)c4cc[nH]c4n3)c(OC)c2)C1` (stereo not given): the inhibition in [1] is 22.3%; in [2], 67.5%; in [3] it was 82.7%; in [4], 72%; in experiment [5] it was 82.4%; in experiment [6], 36.3%. Besides, the inhibition in experiment [7] was found to be 82.3%; in experiment [8], 1.49%; in [9] it was 2.99%; in [10], 0.7%.
In the case of `NS(=O)(=O)c1cccc(Nc2cc(-c3ccc(F)cc3)n[nH]2)c1`, the inhibition is 2.68% in experiment [1]; -0.01% in experiment [2]; 4.42% in [3]; -1.06% in experiment [4]; 2.79% in experiment [5]; 1.93% in experiment [6]. For the same compound, the inhibition in experiment [7] amounted to 4.01%; in experiment [8], 3.57%; in experiment [9], 7.78%; in [10], 2.84%.
Take `COc1cc2ncnc(Nc3ccc4c(cnn4Cc4ccccc4)c3)c2cc1OC`: the inhibition is 0.4% in experiment [1]; 2.51% in [2]; 2.6% in experiment [3]; -2.48% in experiment [4]; 0.09% in experiment [5]; 2.37% in experiment [6]. The inhibition was determined as 2.95% in experiment [7], 4.71% in experiment [8], 6.57% in experiment [9] and 4.13% in experiment [10].
Consider `Cc1ccc2c(-c3ccnc(Nc4cccc(C(F)(F)F)c4)n3)c(-c3ccccc3)nn2n1`, for which the inhibition in experiment [1] was 2.3%; in experiment [2], 3.65%; in [3], 2.62%; in experiment [4], 1.3%; in experiment [5], 2.46%; in experiment [6], 4.31%. The inhibition in experiment [7] is 5.83%; in [8] it was 22.6%; in [9] it was 68.5%; in experiment [10], 35.7%.
Take `CCS(=O)(=O)c1ccc(OC)c(Nc2nccc(N(C)c3ccc4c(C)n[nH]c4c3)n2)c1`: the inhibition was 2.41% in experiment [1]; 2.89% in experiment [2]; 3.45% in experiment [3]; -0.67% in experiment [4]; -0.22% in [5]; 2.84% in [6]. Further, the inhibition in experiment [7] was found to be 2.34%; in experiment [8], 2.43%; in [9], 3.41%; in [10], 1.45%.
As to `N#Cc1c(NC(=O)c2ccccc2F)sc2c1CCCC2`, the inhibition was -0.09% in experiment [1]; -0.74% in experiment [2]; 1.91% in experiment [3]; 0.18% in experiment [4]; 0.36% in [5]; -2% in experiment [6]. Besides, the inhibition was -2.88% in experiment [7], -0.74% in experiment [8], 0.03% in experiment [9] and -0.5% in experiment [10].
